# Rows were chosen to be rich in hits. Some 9.3% of all compounds tested hit in one or more screens of this group.
# HCV inhibitor = qHTS Assay for Inhibitors of Hepatitis C Virus (HCV); Huh7.5.1 HCVcc-Cre infection, luciferase reporter, 44 h; AID 651820, 2012; 340,000 tested, 3.4% active; Potency, µM (top dose mostly 41.8 µM), without a hit: top-dose activity change, negative = inhibition, actives largely listed as inhibitors; also: potency is read from the fitted curve at half-maximal effect
#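 Infectious HCVcc-Cre (~0.5 moi) was added to cells just after compound, with cells seeded 4 h earlier at 1,000 per well. Luciferase activity after 44 h culture reported infection; substrate was incubated 15 min at room temperature before reading.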
# FMDV antiviral = High Throughput Screening for Foot and Mouth Disease Virus Antivirals; Potency, µM (top dose mostly 57.9 µM), for the others: top-dose activity change, negative = inhibition, most hits filed as inhibitors; AID 1159524, 2015; 410,000 tested, 1.2% active; FMDV antiviral cell-based qHTS; calls by dose curve; tested in HEK293T cells; also: read-out not given here; potency is read from the fitted curve at half-maximal effect; nearly all actives have a fitted effect of over 45% in size
# Sm TGR inh = qHTS Assay for the Inhibitors of Schistosoma Mansoni Peroxiredoxins. AID 485364, 2010. purified TGR, DTNB reduction, TNB absorbance 405 nm. Potency, µM (top dose mostly 114 µM), without a hit: at the top dose activity change, negative = inhibition, usual class: inhibitors. 360,000 tested, 3% active; also: potency is read from the fitted curve at half-maximal effect; nearly all actives have a fitted effect of over 60% in size
#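 First, TGR (20 nM dispensed) and NADPH were mixed with compound. Second, a 15 min room-temperature incubation followed. Third, further NADPH and then DTNB were added to start the reaction. Finally, TNB absorbance was monitored kinetically.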
# VACV mCherry inh = qHTS for Stage-Specific Inhibitors of Vaccinia Orthopoxvirus: mCherry Reporter Primary qHTS; Vaccinia virus mCherry reporter infection, fluorescence; Potency, µM (doses to about 36.5 µM), for the others: at the top dose activity change, negative = inhibition, most hits filed as inhibitors; 310,000 tested, 0.63% active; calls by dose curve; tested in A549 cells; also: potency is read from the fitted curve at half-maximal effect; nearly all actives have a fitted effect of over 35% in size
# VACV Venus inh = qHTS for Stage-Specific Inhibitors of Vaccinia Orthopoxvirus: Venus Reporter Primary qHTS. Vaccinia virus Venus reporter expression, fluorescence. Potency, µM (highest dose often 36.5 µM), without a hit: at the top dose activity change, negative = inhibition, hits mostly inhibitors. 330,000 tested, 0.46% active; calls by dose curve; tested in A549 cells; also: potency is read from the fitted curve at half-maximal effect; nearly all actives have a fitted effect of over 30% in size
# HCMV antiviral = qHTS Assay for inhibitors of the human cytomegalovirus (HCMV). HFF cells, HCMV-luciferase reporter, 72 h; stronger effect = lower value. activity change, negative = inhibition, % at 57.5 µM. 410,000 tested, 4.5% active; in the data active = activity change below about -60%; inconclusive = no clear call, values can overlap the other calls; inactive = above about -39%
#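 Compounds were evaluated in HFFs infected with an HCMV luciferase reporter virus (MOI 1 PFU/cell). Luciferase in lysates collected 72 h post infection served as the replication measure.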
# Numbers without * were called inactive; i = inactive; ? = inconclusive; . = not tested or not shown; ! = not active in a repeat; [ ] = remark or other dose. Unless noted, calls follow the shape of the dose curve; as a rule, active = well fitted curve in the direction sought with a large enough effect; inconclusive = small, poorly fitted or top-dose-only effect, or another doubt; inactive = no such curve, though single readings can be large; an effect the other way counts as inactive or inconclusive. % is scaled to controls: 0 for no effect and ±100 for the full control effect.
SMILES,HCV inhibitor,FMDV antiviral,Sm TGR inh,VACV mCherry inh,VACV Venus inh,HCMV antiviral
CN(C)c1ccc(Cc2cc3c(O)ccc(O)c3cc(Cc3ccc(N(C)C)cc3)c2=O)cc1,11µM*,-20%,.,-7%,7%,-11
COc1ccc(CCNC(=O)CSC(=O)c2ccccc2)cc1OC,-2%,-14%,-27%,.,.,-60*
CN(C(=O)c1cccc(NC(=O)Cc2ccc(NC(=O)C3CCN(S(=O)(=O)c4cccc([N+](=O)[O-])c4)CC3)cc2)c1)C1CCCC1,-10%,-7%,.,-10%,-11%,-7
C/C(=N\NC(=O)Cn1c(C)nc2ccccc21)c1cccs1,?,?,-2%,i,-22%,-64*
O=C(CCS(=O)(=O)c1nc(-c2cccs2)cc(C(F)(F)F)n1)Nc1ccc(F)c(Cl)c1,.,35µM*,-28%,-23%[7.34 µM],-16%[7.34 µM],-99*
COc1ccc2cc(C(c3nnnn3C3CCCC3)N3CCOCC3)c3nnnn3c2c1 (configuration not stated),-5%,1%,.,-2%,-10%,61
O=C(c1ncc[nH]1)c1cccs1,5%,18%,0%,-5%,4%,193
Cc1ccccc1NC(=O)/C=C/c1cccs1,2%,45%,-7%,i,-11%,1
Cc1ccccc1CN1CC2=C(CCN(Cc3ccccc3)C2=O)N2CCN=C12,.,-20%,.,-25%,-8%,-99*
COc1ccccc1-c1cc2nc(C)c(CCC(=O)NCc3ccc(F)cc3)c(C)n2n1,?,-6%,4%,i,-17%,-34
CC(C)CC(=O)Nc1ccc(Nc2ccccc2)cc1,2.8µM*,28%,-3%,-5%,-18%,36
O=c1oc2ccccc2c2c1cnc1ccccc12,8%,-12%,.,i,0%,40
Cc1c(C(=O)NCc2cccnc2)oc2ccc(S(=O)(=O)N3CCCCC3)cc12,?,?,-11%,.,.,-83*
CCCC(=O)N(Cc1cc(=O)[nH]c2ccccc12)c1ccc(C)cc1C,-18%,-21%,-3%,.,.,17
Cc1cccc(C)c1Nc1nnc(SCc2cc([N+](=O)[O-])cc3c2OCOC3)s1,-5%,?,-27%,.,.,-24
COc1cccc(/C=C2\SC(=O)N(CC(=O)NC3C=CS(=O)(=O)C3)C2=O)c1 (configuration not stated),2%,-29%,-20%,.,.,-69*
Cc1cc(Cl)c(S(=O)(=O)NC(C(=O)O)C(C)C)cc1OCC(=O)NC1CCCCC1 (configuration not stated),17%,19%,-7%,.,.,17
Cc1noc(C)c1C(=O)NCc1ccco1,-1%,13%,-17%,.,.,23
CC(Oc1ccc(S(=O)(=O)N2CCCC2)cc1[N+](=O)[O-])C(=O)NC(C)c1ccccc1 (configuration not stated),-14%,-28%,4%,-7%,-16%,-4
O=C(Nc1nc(-c2cc(Cl)sc2Cl)cs1)c1ccccc1,11µM*,-15%,-14%,.,.,10
O=C(CSc1cn(CCNC(=O)c2c(F)cccc2F)c2ccccc12)NCC1CCCO1 (configuration not stated),-11%,-27%,-8%,-24%,-17%,14
COc1ccc(NC2CCCN(C(=O)c3cc(CC(C)C)nc(N)n3)C2)cc1 (configuration not stated),9%,16%,-3%,.,.,-35
O=C(N/N=C/c1ccc[nH]1)c1cccnc1,4%,-2%,0%,-13%,-9%,11
Fc1ccc(Nc2c3c(nc4ccccc24)CCC3)cc1,14µM*,-26%,17%,-28%,-23%,-64*
COc1ccc(-c2nc3ccc(Cl)cn3c2NC2CCCCC2)cc1SC1CCCCC1,-2%,10%,.,?,-18%,-19
SMILES,HCV inhibitor,FMDV antiviral,Sm TGR inh,VACV mCherry inh,VACV Venus inh,HCMV antiviral
COc1ccc(NC(=O)COC(=O)Cc2cccs2)cc1Cl,.,-23%,.,i,-19%,54
CCOc1ccc(OCC)c(S(=O)(=O)NCCOC23CC4CC(CC(C4)C2)C3)c1,10µM*,-23%,-2%,-14%,?,-73*
CC(C)(C)c1ccc(C(=O)Nc2ccc(NC(=O)c3ccco3)cc2)cc1,?,.,-30%,-23%,?,-83*
O=C1NCCN(Cc2ccc(Cl)c(F)c2)C1CC(=O)N1CCCO1 (configuration not stated),2%,24%,?,-8%,-23%,15
CC(C)(C)CC(C)(C)NC(=O)Nc1cccc([N+](=O)[O-])c1,?,-3%,-3%,.,.,?
O=C(N/N=C/c1ccc([N+](=O)[O-])o1)c1cc(-c2ccncc2)nc2ccccc12,10µM*,-8%,-59%,.,.,-67*
c1coc(-c2nc(N=C3N=c4ccccc4=N3)[nH]c2-c2ccco2)c1,.,-1%,.,i,4%,-14
COc1ccc(N2CCN(C(=O)C3CCCN(S(=O)(=O)c4ccc5c(c4)CCCN5C(C)=O)C3)CC2)cc1 (configuration not stated),.,?,-16%,?,?,-71*
CCC(C)NCCOc1ccc(C(C)(C)c2ccccc2)cc1 (configuration not stated),10µM*,?,1%,-18%,-19%,?
N#C/C(=C/N1CCOCC1)c1ccccc1,3.2µM*,-44%,16%,.,6%,14
COc1ccccc1Nc1nc(-c2ccccc2O)nc2ccccc12,4µM*,-9%,15%,i,-9%,-70*
CCS(=O)(=O)c1nnnn1-c1ccccc1S(C)(=O)=O,.,40µM*,6%,?,?,-93*
NC(CO)c1csc(Nc2ccc(C(F)(F)F)cn2)n1 (configuration not stated),.,-3%,.,38%,2%,1
Cc1nc2ccccc2n1-c1ccccc1,?,-32%,0%,-26%,-14%,12
CCCCOc1ccc(S(=O)(=O)N2CCN(C)CC2)cc1,-1%,41%,.,i,-15%,61
CCCCC(=O)N1CC(=O)Nc2ccc(F)cc2C1c1ccc(F)cc1 (configuration not stated),22%,-16%,-1%,-12%,0%,-27
O=C(CN(Cc1ccco1)C(=O)c1ccc([N+](=O)[O-])cc1)Nc1ccccc1C(F)(F)F,-6%,-5%,20µM*,.,.,29
Cc1ncoc1C(=O)NCC1=C(c2ccc(S(C)(=O)=O)cc2)C[C@@H]2CC[C@H]1N2CCOc1ccccc1,.,-8%,.,-13%,-10%,11
CC1CCCN(CCCNC(=O)c2ccc3c(c2)N(Cc2ccccc2F)C(=O)c2ccccc2S3(=O)=O)C1 (configuration not stated),10µM*,3%,6%,?,-26%,-70*!
COc1ccc(CCNC(=O)c2cccc(S(=O)(=O)N3CCOCC3)c2)cc1OC,-30%,-3%,-11%,.,.,-8
COc1ccc(/C=C2\CCc3ccccc3C2=O)cc1OC,0%,15%,-14%,7.9µM*,?,?
Cc1ccc(NC(=O)CSc2ccc(Br)cc2)cc1S(=O)(=O)N1CCOCC1,32µM*,?,1%,?,-15%,-33

# Assay outcomes: PubChem, National Center for Advancing Translational Sciences (NCATS)
